Reference: the supplement of paper PMC12282887
± gives the standard deviation of the averaged measurements.

Assays:
Assay in all cases: promoter activity interaction Z-score (Lux/OD deviation from empty-vector control); higher = stronger promoter induction by the compound
[1] = tested on: E. coli BW25113 acrABp lux reporter
Procedure, shortened: (§1)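 Four 1:2 dilutions of each compound were tested in biological duplicates on E. coli BW25113 carrying low-copy luxCDABE promoter reporters, either wild type or deleted for one of three genes. Cultures of 40 µl LB Lennox in 384-well plates were kept at 37°C and read for OD600 and luminescence every 30 min for 12 h. Integration windows were 0–8 h for wild type and 1–9 h for deletion strains, and wells under 10% of the median growth value were discarded. The score is a Z-transformed residual of growth-normalised luminescence relative to a control fit.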

[2] = tested on: E. coli BW25113 marRABp lux reporter
Procedure, shortened: as §1

[3] = tested on: E. coli BW25113 micFp lux reporter
Procedure, shortened: as §1

[4] = tested on: E. coli BW25113 ompFp lux reporter
Procedure, shortened: as §1

[5] = tested on: E. coli BW25113 robp lux reporter
Procedure, shortened: as §1

[6] = tested on: E. coli BW25113 soxSp lux reporter
Procedure, shortened: as §1

[7] = tested on: E. coli BW25113 tolCp lux reporter
Procedure, shortened: as §1

[8] = 0.0054 µg/ml, genetic background: wild type
[9] = 0.0054 µg/ml, genetic background: ΔmarA
[10] = 0.0054 µg/ml, genetic background: Δrob
[11] = 0.0054 µg/ml, genetic background: ΔsoxS
[12] = 0.011 µg/ml, genetic background: wild type
[13] = 0.011 µg/ml, genetic background: ΔmarA
[14] = 0.011 µg/ml, genetic background: Δrob
[15] = 0.011 µg/ml, genetic background: ΔsoxS
[16] = 0.022 µg/ml, genetic background: wild type
[17] = 0.022 µg/ml, genetic background: ΔmarA
[18] = 0.022 µg/ml, genetic background: Δrob
[19] = 0.022 µg/ml, genetic background: ΔsoxS
[20] = 0.044 µg/ml, genetic background: wild type

C[C@H]1[C@H](NC(=O)/C(=N\OC(C)(C)C(=O)O)c2csc(N)n2)C(=O)N1S(=O)(=O)O [Aztreonam]
promoter activity interaction Z-score [1, 8]: -0.253 ± 0.084
promoter activity interaction Z-score [1, 9]: -0.209 ± 1.9
promoter activity interaction Z-score [1, 10]: -0.333 ± 0.022
promoter activity interaction Z-score [1, 11]: -0.321 ± 0.053
promoter activity interaction Z-score [1, 12]: 0.0466 ± 0.11
promoter activity interaction Z-score [1, 13]: 1.29 ± 1.5
promoter activity interaction Z-score [1, 14]: -0.509 ± 0.068
promoter activity interaction Z-score [1, 15]: -0.163 ± 0.42
promoter activity interaction Z-score [1, 16]: -0.332 ± 0.23
promoter activity interaction Z-score [1, 17]: 0.66 ± 1.8
promoter activity interaction Z-score [1, 18]: -0.535 ± 0.26
promoter activity interaction Z-score [1, 19]: -0.424 ± 0.41
promoter activity interaction Z-score [2, 8]: -0.108 ± 0.36
promoter activity interaction Z-score [2, 9]: 0.583 ± 0.95
promoter activity interaction Z-score [2, 10]: -0.202 ± 0.19
promoter activity interaction Z-score [2, 11]: -0.188 ± 0.0033
promoter activity interaction Z-score [2, 12]: 0.0506 ± 0.094
promoter activity interaction Z-score [2, 13]: -0.139 ± 0.26
promoter activity interaction Z-score [2, 14]: -0.0608 ± 0.52
promoter activity interaction Z-score [2, 15]: -0.218 ± 0.047
promoter activity interaction Z-score [2, 16]: 0.0487 ± 0.33
promoter activity interaction Z-score [2, 17]: 0.0272 ± 0.41
promoter activity interaction Z-score [2, 18]: -0.0627 ± 0.18
promoter activity interaction Z-score [2, 19]: -0.214 ± 0.088
promoter activity interaction Z-score [3, 8]: -0.16 ± 0.07
promoter activity interaction Z-score [3, 9]: 0.09 ± 0.019
promoter activity interaction Z-score [3, 10]: -0.0804 ± 0.089
promoter activity interaction Z-score [3, 11]: -0.271 ± 0.15
promoter activity interaction Z-score [3, 12]: 0.0711 ± 0.15
promoter activity interaction Z-score [3, 13]: 0.045 ± 0.1
promoter activity interaction Z-score [3, 14]: -0.174 ± 0.022
promoter activity interaction Z-score [3, 15]: 0.375 ± 0.11
promoter activity interaction Z-score [3, 16]: -0.368 ± 0.07
promoter activity interaction Z-score [3, 17]: 0.0282 ± 0.096
promoter activity interaction Z-score [3, 18]: -0.184 ± 0.33
promoter activity interaction Z-score [3, 19]: -0.331 ± 0.2
promoter activity interaction Z-score [4, 8]: 0.304 ± 0.71
promoter activity interaction Z-score [4, 9]: 1.01 ± 0.48
promoter activity interaction Z-score [4, 10]: 0.73 ± 0.63
promoter activity interaction Z-score [4, 11]: -0.689 ± 0.21
promoter activity interaction Z-score [4, 12]: 0.141 ± 0.14
promoter activity interaction Z-score [4, 13]: 1.02 ± 0.8
promoter activity interaction Z-score [4, 14]: -0.364 ± 0.87
promoter activity interaction Z-score [4, 15]: 0.129 ± 0.2
promoter activity interaction Z-score [4, 16]: -0.19 ± 0.57
promoter activity interaction Z-score [4, 17]: 1.43 ± 0.23
promoter activity interaction Z-score [4, 18]: -0.565 ± 1.7
promoter activity interaction Z-score [4, 19]: -0.303 ± 0.73
promoter activity interaction Z-score [5, 8]: -0.543 ± 0.46
promoter activity interaction Z-score [5, 9]: 1.13 ± 0.88
promoter activity interaction Z-score [5, 10]: -0.203 ± 0.46
promoter activity interaction Z-score [5, 11]: -1.41 ± 0.17
promoter activity interaction Z-score [5, 12]: 0.385 ± 0.037
promoter activity interaction Z-score [5, 13]: 1.33 ± 2
promoter activity interaction Z-score [5, 14]: -0.405 ± 0.69
promoter activity interaction Z-score [5, 15]: -0.722 ± 0.24
promoter activity interaction Z-score [5, 16]: -0.69 ± 0.072
promoter activity interaction Z-score [5, 17]: -0.124 ± 0.43
promoter activity interaction Z-score [5, 18]: -1.16 ± 1.2
promoter activity interaction Z-score [5, 19]: -1.07 ± 0.27
promoter activity interaction Z-score [6, 8]: 0.278 ± 0.064
promoter activity interaction Z-score [6, 9]: 0.333 ± 0.11
promoter activity interaction Z-score [6, 10]: -0.00514 ± 0.076
promoter activity interaction Z-score [6, 11]: -0.126 ± 0.11
promoter activity interaction Z-score [6, 12]: 0.305 ± 0.13
promoter activity interaction Z-score [6, 13]: 0.172 ± 0.0071
promoter activity interaction Z-score [6, 14]: -0.21 ± 0.25
promoter activity interaction Z-score [6, 15]: 0.164 ± 0.46
promoter activity interaction Z-score [6, 16]: 0.0318 ± 0.13
promoter activity interaction Z-score [6, 17]: 0.1912 ± 0.0014
promoter activity interaction Z-score [6, 18]: -0.194 ± 0.19
promoter activity interaction Z-score [6, 19]: -0.106 ± 0.33
promoter activity interaction Z-score [6, 20]: -0.0693 ± 0.29
promoter activity interaction Z-score [7, 8]: -0.174 ± 0.12
promoter activity interaction Z-score [7, 9]: 0.0726 ± 0.53
promoter activity interaction Z-score [7, 10]: -0.67 ± 1.8
promoter activity interaction Z-score [7, 11]: -1.94 ± 0.062
promoter activity interaction Z-score [7, 12]: 0.647 ± 0.59
promoter activity interaction Z-score [7, 13]: -0.497 ± 0.27
promoter activity interaction Z-score [7, 14]: -0.241 ± 1
promoter activity interaction Z-score [7, 15]: -0.196 ± 0.045
promoter activity interaction Z-score [7, 16]: 0.105 ± 0.69
promoter activity interaction Z-score [7, 17]: -0.22 ± 1.1
promoter activity interaction Z-score [7, 18]: 1.61 ± 1
promoter activity interaction Z-score [7, 19]: -0.251 ± 0.32
promoter activity interaction Z-score [7, 20]: -1.04
